# High-throughput results as filed in PubChem.
# Tgondii IFNg – blocks Toxoplasma gondii growth in the presence of IFN-gamma; Toxoplasma gondii growth in IFN-gamma-treated host cells; active compounds read low; activity change, negative = inhibition, % (concentration not given with the values); actives 3.8% (n = 69,000); AID 1259416; in the data active = activity change below about -70%, passing the limit was not always enough;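 note: host cells are HeLa cells infected with Toxoplasma gondii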
# Numbers without * were called inactive. The sample as a whole holds a higher share of hits than the screen did.
SMILES,Tgondii IFNg
Cc1cc(Nc2ccccn2)cc(C2CCCN(S(=O)(=O)c3ccc(F)cc3)C2)n1 (stereo not given),-65.4
Cc1ccc(-c2nc3c(s2)CN(S(=O)(=O)c2ccc(Cl)cc2)CC3)cc1,23.3
CS(=O)(=O)c1cccc(CNc2nc(Nc3ccc4c(c3)CCC(=O)N4)ncc2C(F)(F)F)c1,-68.1
CCc1nn(C)c(Cl)c1CN1CCCN(c2ccnc(C)c2)CC1,-2.4
Cc1oc(-c2ccc(NC(=O)c3ccccc3F)cc2)nc1Cn1cccn1,-59.2
O=C(C1CCOCC1)N1CCC2(CCN(Cc3cccc(F)c3)C2=O)C1 (stereo not given),3.3
Cc1nc(-c2cc(NCc3ccccn3)nc3[nH]ccc23)cc(C(C)C)n1,125.3
CC(=O)Nc1ccc(C(=O)N(c2ccc(C)cc2)C2(C(=O)NCc3ccccc3)CCN(C(C)=O)CC2)cc1,79.5
Fc1ccccc1-n1cc(-c2ccnc(NCc3ccon3)n2)cn1,-76.0*
CCOc1cccc(C2c3[nH]c4ccccc4c3CCN2C(=O)c2ccc(OC)c(OC)c2)c1 (stereo not given),-88.5*
Cc1ccc(C(=O)N(Cc2ccc(Cl)cc2)Cc2nc3ccccc3c(=O)[nH]2)cc1,-42.0
CCc1ccc(NC(=O)Cn2c(=O)cc(C(=O)N3CCc4ccccc4C3)c3ccccc32)cc1,-1.5
Cc1ccc(CN2CCN(c3ncc(C)c(N(C)C)n3)CC2=O)cc1,-85.1*
CSCC1CN(/N=C/c2ccc([N+](=O)[O-])o2)C(=O)O1 (stereo not given),13.9
Cc1nc2cnccn2c1NCCC(=O)N1CCC(Cc2ccccc2)CC1,111.7
O=C(OCCOCCO)c1ccccc1Nc1cccc(C(F)(F)F)c1,38.7
CC(C)c1nc(C(=O)N2CCC3(CC2)c2ccccc2[C@@H](N)[C@@H]3O)cs1,-6.6
O=C(Nc1ccc(-c2nc(-c3ccccc3)co2)cc1)Nc1cccc(C(F)(F)F)c1,-51.2
COc1cccc(-c2ccc3ccc(-n4ccc(C(=O)NCC5CC5)n4)n3c2)c1,-35.4
Cc1c(C(=O)CN2C(=O)COc3ccccc32)c2ccccc2n1C,1.8
Cc1ccc(C(=O)Nc2ccc(CN3CCN(C)CC3)c(C(F)(F)F)c2)cc1C#Cc1cnc2cccnn12,-78.6*
O=C1NCc2c1c1c3ccccc3[nH]c1c1[nH]c3ccccc3c21,1.5
CC(=O)N[C@H]1CCN(C(=O)c2ccc(NC(=O)C3CCC3)cc2)C1,9.9
CC(C)(C)c1cc(CN2CCC(CNS(C)(=O)=O)C2)[nH]n1 (stereo not given),2.3
O=C(c1ccccc1)c1ccc(O)c(C(c2ccccc2Cl)N2CCCCC2)c1O (stereo not given),-96.8*
SMILES,Tgondii IFNg
Cc1nn(-c2ccc(F)cc2F)c(=O)c2nc(-c3ccccc3)sc12,-0.4
Cn1cccc1C(=O)NCc1cn2c(n1)CN(C(N)=O)CC2,-0.7
CN(C)Cc1cc(C2CCCN2S(=O)(=O)N2CCOCC2)nn1C (stereo not given),5.5
CC1=NC2(CCC(C(=O)N3CCN(c4ccccn4)CC3)CC2)C(=O)N1CC1CC1 (stereo not given),-42.0
COc1cccc(NC(=O)N2CCc3nc(-c4ccc(C)cc4)sc3C2)c1,-121.2*
NCC(=O)Nc1ccc(-n2nc(C(F)(F)F)cc2-c2ccc3c(ccc4ccccc43)c2)cc1,-86.6*
CCCc1cc(-c2nc(CC3CCN(C)CC3)no2)ccn1,-11.2
COc1ccc(C(=O)N2CCc3c([nH]c4ccccc34)C2c2ccc(F)cc2)cc1OC (stereo not given),-32.3
O=C(NCCc1csc(-c2ccc(Cl)cc2)n1)c1ccc(F)cc1,-59.7
CCn1c(C2CCCN(C(=O)c3csc(NC)n3)C2)nn(C)c1=O (stereo not given),68.0
Cc1cccc(NC(=O)N2CCN(Cc3nc(-c4cccc(Cl)c4)oc3C)CC2)c1,-1.6
Cc1ccc(NC(=O)CN2CCN(Cc3ccccc3)CC2)cc1Cl,-24.2
COc1ccc(C2(CNS(=O)(=O)c3ccccc3)CCCC2)cc1OC,-11.7
Cc1nc(-c2ccccn2)nc(N2CCN(CCO)CC2)c1Cl,-13.5
CN1C(=O)[C@@H]2CN(c3ncccn3)C[C@@H]2C12CCN(S(C)(=O)=O)CC2,-48.9
O=C(CN1CCOc2ccccc2C1)NCc1cnn2ccccc12,0.4
COc1cc(NC(=O)c2ccc(Cl)cc2Cl)ccc1-c1cc2ccccc2oc1=O,-85.0*
CC(=O)c1cccc(-c2cc3c(n(C)c2=O)CCN(C(=O)c2ccc4[nH]c5c(c4c2)CCCC5)C3)c1,-17.8
CS(=O)(=O)c1ccc(-c2cc(NCCO)nc3[nH]ccc23)cc1,11.7
Cc1nc2ccc(Cl)cn2c1C(=O)O,18.5
Cc1oc2c(O)c(O)ccc2c(=O)c1-c1ccccc1,43.3
COC(=O)c1c(NCC(C)C)c2cc(F)ccc2[nH]c1=O,-29.6
Cc1ccc2[nH]nc(C(=O)N3CCCC3c3ccc(Cc4ccccc4F)cn3)c2c1 (stereo not given),-105.2*
